Active and inactive are the calls of the source. How the source made its calls: active means hit-call score of the fitted dose curve at least 0.9, where 1 is the maximum; inactive means score below 0.9.
Experiment: ATG_NFI_CIS: Attagene CIS-FACTORIAL HepG2 Assay for human Nuclear Factor I (NFI) (AID 2282989)
Conditions: HepG2 cis-regulatory reporter, NFI response element transcription; actives raise or lower the signal
Protocol: ATG_CIS is a cell-based, multiplexed-readout assay that uses HepG2, a human liver cell line, with measurements taken at 24 hours after chemical dosing in a 24-well plate.ATG_NFI_CIS is one of 52 assay component(s) measured or calculated from the ATG_CIS assay. It is designed to make measurements of mRNA induction, a form of inducible reporter, as detected with fluorescence intensity signals by Reverse transcription polymerase chain reaction (RT-PCR) and Capillary electrophoresis technology.Data from the assay component ATG_NFI_CIS was analyzed into 1 assay endpoint. This assay endpoint, ATG_NFI_CIS, was analyzed with bidirectional fitting relative to DMSO as the negative control and baseline of activity. Using a type of inducible reporter, measures of mRNA for gain or loss-of-signal activity can be used to understand the reporter gene at the transcription factor-level as they relate to the gene NFIA. Furthermore, this assay endpoint can be referred to as a primary readout, because this assay has produced multiple assay endpoints where this one serves a reporter gene function. To generalize the intended target to other relatable targets, this assay endpoint is annotated to the dna binding intended target family, where the subfamily is nuclear factor I.
Human liver HepG2 cells are transiently transfected with multiple reporter transcription units (MRTUs) in 6-well plates using FuGene 6 reagent (Roche; 3 ml FuGene/1 mg DNA). The MRTU constructs are regulated by a cis-regulating element (promoter). […] A major difference between the CIS and TRANS system is that in CIS activities of endogenous TFs are measured, whereas the TRANS assay evaluates changes in activities of exogenous, chimeric NR-Gal4 proteins. […] At the end of 24 hour incubation, total RNA was isolated using TriZol reagent (Invitrogen). The isolated RNA is then reverse-transcribed using oligo(dT) primer and Mo-MLV reverse transcriptase (Invitrogen) with DNAse I (Ambion) treatment for 30 min. The one-tenth of the produced cDNA was amplified by PCR using Taq DNA polymerase (Invitrogen) and two reporter sequence-specific primers. The PCR products were fluorescently labeled by primer extension with 6-arboxyfluorescein (6-FAM) 5'-labeled reporter sequence-specific primer (2 min at 95 C, 20 s at 68 C and 10 min at 72 C) and these products were digested with 5U of HpaI (New England Biolabs) for 2h at 37 C. The fragments were purified using Qiaquick PCR columns (Qiagen), analyzed on an ABI 3130xL genetic analyzer (Applied Biosystems) with peak positions identified by using a set of X-rhodamine (ROX)-labeled MapMarker1000 molecular weight standards (BioVentures). The raw capillary electrophoresis data was processed using Attagraph software (Attagene).

outcome, inactive:
CC(C=O)Cc1ccc(C(C)C)cc1 (stereo not given)
CC(=O)c1c(C)cc(C(C)(C)C)cc1C
NCCCCCCN
CCC(=O)OCCC(C)CCC=C(C)C (stereo not given)
C[C@H]1C[C@H]2[C@@H]3CCC4=CC(=O)C=C[C@]4(C)[C@@]3(F)[C@@H](O)C[C@]2(C)[C@@]1(O)C(=O)COP(=O)(O)O
CCCCCCCCCCC(CO)CCCCCCCC (stereo not given)
COc1ccc(O)cc1
CC1CCC2CC1C2(C)C (stereo not given)
CC(=O)O[C@H](CC(=O)[O-])C[N+](C)(C)C
CC1(C)[C@@H]2CC[C@@]1(C)[C@H](O)C2
Cc1ccc(Nc2ccc(O)c3c2C(=O)c2ccccc2C3=O)cc1
Cc1ccc2ccccc2n1
C=CC(=O)OCCn1c(=O)n(CCOC(=O)C=C)c(=O)n(CCOC(=O)C=C)c1=O
Cc1ccc2n[nH]nc2c1
Nc1cccc(S(=O)(=O)c2cccc(N)c2)c1
CO[Si](CCCn1c(=O)n(CCC[Si](OC)(OC)OC)c(=O)n(CCC[Si](OC)(OC)OC)c1=O)(OC)OC
C=O
CC(C#N)(CCC(=O)O)N=NC(C)(C#N)CCC(=O)O (stereo not given)
CC1=CC(=O)NS(=O)(=O)O1
CC(=O)O[C@]1(C(C)=O)CC[C@H]2[C@@H]3C[C@H](C)C4=CC(=O)CC[C@]4(C)[C@H]3CC[C@@]21C
CC(C)(C)c1cc(CCC(=O)NN)cc(C(C)(C)C)c1O
Cc1ccc2sc3cccc(C)c3c2c1
CCCCNC(=O)NS(=O)(=O)c1ccc(C)cc1
CCC/C=C/C=O
COc1nc(C)nc(N)n1
O=C(O)c1ccc(C(=O)O)cc1
CC(=O)C(=O)O
O=[N+]([O-])c1ccc(C=Cc2ccc([N+](=O)[O-])cc2S(=O)(=O)O)c(S(=O)(=O)O)c1
COc1ccc(NC(=O)CC(C)=O)cc1
NCCOCCO
CCCCCCOC(=O)CC
CCCCCC=CCC(=O)OC
CC(CCO)CCCC(C)(C)O (stereo not given)
CC(C)[C@H]1CC[C@@H](C)CC1=O
COC(C(=O)O)c1ccccc1 (stereo not given)
Nc1ccc(F)c([N+](=O)[O-])c1
CC(C)[C@@H]1CC[C@@H](C)CC1=O
O=C1CCc2ccccc2O1
CC(CN1c2ccccc2Sc2ccccc21)N(C)C (stereo not given)
CCCCCOC(=O)CCC
